# Screening results as filed in PubChem.
# hcDAF12 agonist – H. contortus DAF-12 nuclear receptor activators, primary screen, cell-based, luminescence, HEK293, lit1-tk-luc reporter. activation, % at 6.8 µM. AID 652067, 2013. HEK293 hcDAF-12 lit1-tk-luc reporter; 0% DMSO, 100% Δ7-dafachronic acid. 1.4% of 370,000 active;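 active means activation above the mean of all tested compounds plus 3 SD, cut at about 5.5% in these data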;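 further: 100% = response to 3 µM Δ7-dafachronic acid high control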
# hgDAF-12 ag – H. glycines DAF-12 receptor agonists, primary screen, cell-based, luminescence, HEK293, GAL4 fusion, UAS-luciferase | Nuclear hormone receptor DAF-12 (Heterodera glycines), GAL4 fusion | HEK293 GAL4-hgDAF12 UAS-luciferase reporter, agonist luminescence; normalized to butyrate control | activation, % at 6.8 µM | 1.8% of 370,000 active | AID 687014, 2013;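 active means activation above a cutoff set at the mean of all screened compounds plus 3 SD, cut at about 10% in these data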;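 further: 0% = DMSO wells and 100% = sodium butyrate wells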
# APP 5'UTR act – activators of APP 5'UTR luciferase reporter, primary screen, SH-SY5Y cells; SH-SY5Y APP 5'UTR luciferase reporter, luminescence; zero percent = DMSO vehicle wells; activation, % at 2 µM; 1% of 190,000 active; AID 1276, 2008;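 active means activation above a set limit, based on mean plus 3 SD of controls, cut at about 140% in these data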
# ssDAF12 agonist – S. stercoralis DAF-12 nuclear receptor activators, primary screen, cell-based, luminescence, HEK293, GRIP1 co-expression, lit1-tk-luc. Nuclear hormone receptor DAF-12 (Strongyloides stercoralis). HEK293 ssDAF-12/GRIP1 lit1-tk-luc reporter; % of 3 µM dafachronic acid response. activation, % at 6.8 µM. 1% of 370,000 active. AID 652126, 2013;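 active means activation above the mean over all tested compounds plus 3 SD, cut at about 0.9% in these data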;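 further: 0% = DMSO-only wells and 100% = 3 µM delta7-dafachronic acid wells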
# NF-kB neuron act – activators of NF-kB expression in neurons, primary screen, cell-based, HTS | human neuronal cells, NF-kB reporter expression; hits give high values | fold change at 12.5 µM | 1.6% of 190,000 active; in the data active means fold change above about 3.3
# Numbers without * were called inactive; . = not tested or not shown. Only some compounds are listed: those with a hit (about 3.4% of all), similar ones and a draw of the others.
SMILES,hcDAF12 agonist,hgDAF-12 ag,APP 5'UTR act,ssDAF12 agonist,NF-kB neuron act
Cc1nn(-c2ccccc2)c(Cl)c1/C=N/NC(=O)OC(C)(C)C,-3,0,65,0,0.83
c1ccc(Cn2ccc(-c3cnc(-c4ccccc4)s3)n2)cc1,3,12*,125,0,6.8*
CCCN1CCS(=O)(=O)N(Cc2cn(CC(=O)OCC)nn2)C(C(=O)OC)C1 (stereo not drawn),-2,-2,.,-2,.
O=C(O)c1[nH]c2ccccc2c1NS(=O)(=O)Cc1ccccc1,6.0*,1,0,0,0.89
COc1ccccc1CC(=O)Nc1cc(C)ccn1,5,6,.,1.3*,.
O=C(CSc1ccccn1)Nc1nc2ccccc2s1,5,10,1,-2,1.9
COc1cccc(NC(=O)Nc2cc(C(=O)O)ccc2C)c1,-2,0,-9,-1,1
CSCCC(NC(=O)c1ccccc1)C(=O)OCC(=O)Nc1ccc(C)c(Cl)c1 (stereo not drawn),-2,2,2,0,0.88
Cc1ccnc(NC(=O)c2ccc3[nH]c(=O)c(=O)[nH]c3c2)c1,1,2,.,3.3*,.
CSc1ncccc1C(=O)OCC(=O)c1ccccc1Br,-1,1,13,-1,1.4
C[n+]1ccc(/C=C/c2ccccc2O)c2ccccc21,6.5*,-2,-12,-2,.
CCn1ncc(C(=O)Nc2ccc(F)cc2)c1C,5,8,.,1.7*,.
O=S(=O)(Nc1ccc(O)c2ccccc12)c1cccs1,6.7*,-2,.,1,.
COc1cccc(NC(=O)c2ccccc2-c2ccccc2C(=O)O)c1,6.0*,0,.,-1,.
O=C(O)c1cc(=O)[nH]c2c(Cl)cccc12,5.8*,2,2,1,0.96
COC(CNC(=O)[C@H](Cc1ccccc1)NC1(C(=O)NC2CCCCC2)CCC1)OC,0,2,.,-1,.
Cc1cccc(Cc2nnc(CCC(=O)N(CC3CC3)CC3CCCO3)o2)c1 (stereo not drawn),2,12*,50,-1,2.4
Cc1ccc(Nc2nc(-c3sc(C)nc3C)cs2)cc1,3,6,.,0,.
CC(C)c1ccccc1NS(=O)(=O)c1cccs1,-1,1,.,0,.
Cc1cc(C(=O)Nc2nnc(C3CCCCC3)s2)no1,0,0,4,-2,1.3
Cn1cc(NC(=O)OCc2ccc(Cl)cc2)c(C(F)(F)F)n1,1,2,7,0,3.5*
O=C(Cn1nnc2ccccc21)c1ccc(Br)cc1,0,1,.,-2,.
CC(C)NC(=O)c1cc(-c2cccs2)on1,0,8,62,-1,4*
CCCCc1ccc(Nc2ncccc2C#N)cc1,5.8*,8,105,1,2.4
CC(C)N(C(=O)Cn1cc(S(=O)(=O)CC(=O)NCCc2ccccc2)c2ccccc21)C(C)C,-1,1,.,-1,.
SMILES,hcDAF12 agonist,hgDAF-12 ag,APP 5'UTR act,ssDAF12 agonist,NF-kB neuron act
CC(=O)N(/N=C1\Sc2ccccc2C1=O)c1ccccc1C,5,4,131,0,5*
O=C(NC(=S)Nc1ccc2c(c1)OCO2)c1ccc(Cl)cc1,3,5,165*,-1,2.5
CC(=O)c1ccccc1NS(=O)(=O)c1ccccc1Cl,-2,12*,11,-1,1.2
NC(=O)C1CC(=O)N(c2ccc(OCC(=O)N3CCCC3)cc2)C1 (stereo not drawn),-1,-1,.,0,.
S=C(Nc1ccc(Cl)cc1)N1CCCCC1,3,-1,-2,-1,1.1
Cn1c(-c2ccccc2)cc2onc(-c3ccccc3)c2c1=O,5.6*,4,.,0,.
CCCC1CCC2(CC1)CCC2OC(=S)Nc1ccc(Br)cc1 (stereo not drawn),-1,0,.,-1,.
O=Cc1ccc2noc(-c3ccc(Cl)cc3)c2c1,6.5*,9,14,-1,1.5
Fc1ccc(N2CCN(C3=Nc4ccccc4Sc4ccccc43)CC2)cc1,-2,-7,.,1.3*,.
